# According to PubChem BioAssay (NCI):
# The panel holds about 83,000 compounds, 20% with a hit somewhere; the sample as a whole holds those more often.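 Treatment: one concentration, 48 hours, 96-well format. Scoring: percent growth, with anything below 10 considered active.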 A number with no mark means an inactive call. Activity calls are given as the source filed them.
# Experiments:
# Experiment in all cases: NCI-60 one-dose screen, 48 h (100 = growth as untreated, 0 = no growth, -100 = all killed)
# Details in all cases: 10 µM unless noted
# [1] = test system: NCI-H23 lung
# [2] = test system: NCI-H226 lung
# [3] = test system: NCI-H322M lung
# [4] = test system: HOP-62 NSCLC
# [5] = test system: NCI-H460 lung
# [6] = test system: HOP-92 NSCLC
# [7] = test system: NCI-H522 lung
# [8] = test system: A549/ATCC NSCLC
# [9] = test system: 786-0 renal
# [10] = test system: COLO 205 colon
Structure (SMILES),growth [1],growth [2],growth [3],growth [4],growth [5],growth [6],growth [7],growth [8],growth [9],growth [10]
Oc1ccccc1-c1nnc(SCc2ccc(O)c3ncccc23)n1-c1ccccc1,17.4%,9% (active),21.9%,13.6%,3.98% (active),-4.85% (active),-6.01% (active),9.34% (active),20.1%,34.5%
Cn1c(SC(C(=O)Nc2ccc(F)cc2)c2ccccc2)nc2ccccc2c1=O (stereo not given),103%,102%,111%,99.6%,112%,86.9%,93.1%,99.1%,102%,119%
COc1cc([C@H]2OC[C@H]3[C@@H]2CO[C@@H]3c2ccc(O)c(OC)c2)ccc1O,86.3%,86%,91.7%,81.2%,90.3%,91.8%,75.8%,95.1%,101%,86.9%
Cn1nc(Nc2ccccc2)c(C(=O)NN)c1N,100%,92.5%,97%,99.8%,107%,111%,96.9%,98.3%,109%,104%
COc1cc(/C=C2\SC(=O)NC2=O)ccc1OCC(=O)Nc1ccc(C(=O)/C=C/c2cc3ccccc3nc2Cl)cc1,68.6%,96.2%,99.2%,107%,96.3%,82.5%,72.5%,102%,101%,116%
O=C(Nc1ccccc1)Nc1nc2ccc([N+](=O)[O-])cc2s1,0.812% (active),0.421% (active),10%,8.52% (active),4.82% (active),-22.2% (active),3.38% (active),8.07% (active),14.1%,-26.1% (active)
CCOC(=O)c1c(NC(=O)c2ccc(F)cc2F)sc2c1CCC(=O)C2,103%,107%,102%,104%,102%,107%,51.6%,92.8%,100%,109%
Oc1ccc(CSc2nnc(-c3ccccc3)n2-c2ccccc2)c2cccnc12,18.8%,19.8%,18.5%,11.1%,1.36% (active),-14.4% (active),12.6%,13%,18.7%,61.7%
CS(=O)(=O)c1ccc(-c2nn(-c3ccccc3)cc2/C=C/C(=O)c2ccc(Br)cc2)cc1,100%,101%,95.4%,105%,93.9%,114%,82.6%,96.5%,91.5%,113%
O=c1cc(-c2ccccc2)nc2sc(-c3c[nH]c4ccc(F)cc34)nn12,73.2%,41%,61.2%,19.1%,17.2%,-1.32% (active),62.6%,58.7%,15.8%,74.7%
COc1cc(C2=NN(C(C)=O)C(c3ccc(N4CCOCC4)cc3)C2)cc(OC)c1OC (stereo not given),86.8%,96.5%,88.1%,91.8%,103%,92.4%,89.7%,104%,95.5%,106%
O=C(/C=C1\C=CN(CCCCCCF)c2ccccc21)n1ccc2ccccc21,89.5%,48.4%,96.6%,85.8%,110%,70.3%,86.4%,102%,111%,103%
COc1ccc2c(c1)oc1c3[nH]c4ccccc4c3c3c(c21)C(=O)N(O)C3=O,31.6%,79.9%,65.5%,13.2%,5.34% (active),98.7%,43%,74.3%,31.1%,69.5%
COc1ccc(-c2cc(-c3cccc4ccccc34)n3c(n2)nc2ccccc23)cc1OC,44.7%,19.8%,75.8%,-0.816% (active),3.44% (active),11.5%,48.1%,24.2%,10.5%,65.4%
CC(C)=CCC[C@](C)(O)[C@H]1CC[C@]2(C)[C@@H]1CC[C@@H]1[C@@]3(C)CCC(NC(=O)c4ccccc4C(=O)O)C(C)(C)[C@@H]3CC[C@]12C (stereo not given in full),85.8%,89.7%,104%,104%,110%,75.6%,95.3%,93.1%,99.9%,-10.3% (active)
O=C(NNc1nc2cc(F)c(F)cc2n2cccc12)c1ccncn1,18.3%,16.2%,28.9%,26.8%,9.5% (active),62.7%,2.02% (active),18%,11.9%,19.9%
C=C1C(=O)O[C@@H]2C[C@@H](C)CCC(=O)[C@](C)(OC(C)=O)C[C@H](OC(=O)/C(C)=C\C)[C@@H]12,70.6%,104%,102%,105%,97.3%,80%,11.8%,87.7%,90.8%,28.6%
CSc1nccc(-c2c(-c3ccc(F)c(OCc4ccc(F)cc4)c3)nc3sccn23)n1,60.2%,76.6%,91.3%,104%,89.8%,54.5%,66.7%,78.7%,74.4%,83.8%
CCN1C(=O)N(CC)C2SC(N/N=C/c3ccccc3)=NC21 (stereo not given),31.1%,43%,51.7%,38.3%,6.05% (active),2.09% (active),-34.3% (active),28.7%,32.7%,-43.5% (active)
COc1cc2c3c(n(CCCN4CCCC4)c(=O)c2cc1OC)-c1cc2c(cc1C3=O)OCO2,-73.2% (active),80.1%,-40.2% (active),-72.6% (active),-78.6% (active),119%,-59.7% (active),-77.1% (active),-90.9% (active),-77.3% (active)
Cc1ccc(-c2cc3nc(C(Cl)Cl)nc(-c4ccccc4)n3n2)cc1,95.4%,103%,74.3%,73.6%,46.9%,94.9%,98.1%,77.5%,94.4%,54.3%
COc1cc(NC2=C(Cl)C(=O)c3nc(C)ccc3C2=O)cc(OC)c1,-55.6% (active),68.6%,89.8%,0.846% (active),2.02% (active),-12.2% (active),-80.6% (active),42.4%,-59.5% (active),-80.5% (active)
O=C1[C@H]2Cc3c([nH]c4ccccc34)[C@@H](c3ccc(Cl)cc3)N2C(=O)CN1C1CCN(Cc2c(Cl)cccc2Cl)CC1,27.7%,81.6%,103%,84.9%,86%,21.5%,74.6%,87.6%,-64% (active),103%
Cc1cc2nc(C(Cl)Cl)nc(-c3ccco3)n2n1,76.8%,95.6%,23.3%,47.9%,0.56% (active),79.5%,93.9%,3.5% (active),96.2%,25.8%
CC(=O)C1=NN(c2ccc(Cl)cc2)C(=O)CN1C,94.9%,105%,101%,103%,108%,107%,95.6%,96.2%,91.2%,106%
COc1ccccc1/C=C/C=N/NC1=NC2C(S1)N(C)C(=O)N2c1ccccc1 (stereo not given),30.1%,45.5%,38.1%,46%,2.27% (active),38.9%,13.1%,22.5%,16.8%,-4.6% (active)
